Test results from ChEMBL document CHEMBL3988442, “University of Dundee, Small-Polar-MMV Screening Library” (2021).

Key:
[1] = molecular target: T1, Aspartate--tRNA(Asp/Asn) ligase (Mycobacterium tuberculosis (strain ATCC 25618 / H37Rv)) (UniProt P9WFW3); experiment: Assay for Asp RNA synthetase-1 from Mycobacterium tuberculosis; assay type: functional; design: scale not given: direction of the effect not stated beside the values; details: 30 µM; note: in the data most compounds retested in dose-response had high values
T1 sequence (whole entry): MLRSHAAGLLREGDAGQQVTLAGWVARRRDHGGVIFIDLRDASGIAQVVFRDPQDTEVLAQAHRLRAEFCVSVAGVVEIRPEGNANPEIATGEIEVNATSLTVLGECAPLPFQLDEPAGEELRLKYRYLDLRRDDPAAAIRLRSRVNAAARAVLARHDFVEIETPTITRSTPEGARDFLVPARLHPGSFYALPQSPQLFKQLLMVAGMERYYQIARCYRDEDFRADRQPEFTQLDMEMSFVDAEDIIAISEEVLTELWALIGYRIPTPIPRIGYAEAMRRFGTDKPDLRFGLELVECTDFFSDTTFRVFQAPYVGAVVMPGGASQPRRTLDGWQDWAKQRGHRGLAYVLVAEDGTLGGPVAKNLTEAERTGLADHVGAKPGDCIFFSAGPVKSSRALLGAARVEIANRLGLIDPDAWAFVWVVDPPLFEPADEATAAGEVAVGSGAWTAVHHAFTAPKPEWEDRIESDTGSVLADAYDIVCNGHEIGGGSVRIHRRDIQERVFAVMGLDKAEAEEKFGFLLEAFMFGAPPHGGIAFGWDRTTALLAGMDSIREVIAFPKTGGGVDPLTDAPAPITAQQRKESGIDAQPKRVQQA

[2] = molecular target: Shiga toxin 2 (Escherichia coli O157:H7) (UniProt P09385+P09386); experiment: E. coli 0.157:H7 Shiga Toxin SOP - stx2 screening assay; assay type: functional; design: scale not given: direction of the effect not stated beside the values; details: 30 µM

Structure (SMILES) | Percent Effect [1] | Percent Effect [2]
O=C(CCc1cnn(-c2ccccc2)c1)N1CCCC(n2cccn2)C1 (stereo not given) | -0.589% | 26.2%
O=C(CC1CCCCC1)N1CCN(C(=O)NCc2ccccn2)CC1 | 2.1% | 20.8%
Cc1nn(C)c(C)c1C1COCCN1C(=O)c1n[nH]c2ccccc12 (stereo not given) | -1.46% | -15.4%
COc1nn(C)c2c1CCCN(C(=O)c1cc[nH]n1)C2 | 0.229% | -2.49%
O[C@H]1CCN(Cc2ccoc2)[C@H]1Cc1cccnc1 | 6.58% | -6%
c1ccc(-n2ncc(CN3CCCC3Cn3cccn3)n2)cc1 (stereo not given) | -5.28% | 2.57%
Cc1cc(C(=O)N2C[C@@H]3[C@@H](C2)OCC(=O)N3CC2CC2)no1 | 9.42% | -55.2%
Cc1cnc(CN(C)CC2CCCN2c2cccnn2)cn1 (stereo not given) | 2.77% | 7.46%
COc1ccc(CCC(=O)Nc2cccnc2N2CCCC2)cc1Br | -3.21% | 28.3%
CC(c1ccc(Cl)cc1)N1CCN(CCNS(C)(=O)=O)CC1 (stereo not given) | 1.42% | -11.7%
Cn1cc(CNC2CCCN(Cc3noc(C4CC4)n3)C2)cn1 (stereo not given) | -1.26% | 24.8%
Cc1nc(N2CCCC2)ncc1-c1cc(O)nc(N2CCCC2)n1 | -6.71% | -0.674%
c1ccc(CN2CCCC2Cn2cncn2)nc1 (stereo not given) | 3.85% | -7.85%
CCN(Cc1ccc2c(c1)OCO2)Cc1nc(C)no1 | 4.08% | 23.9%
CCN1CCN(C2CCN(Cc3noc(C)n3)CC2)C1=O | -5.45% | -25.5%
Cc1noc(C)c1CCC(=O)N1CCN(CCn2cncn2)CC1 | 6.07% | -7.17%
Clc1ccc2cccnc2c1CN1CCCC1Cn1cncn1 (stereo not given) | -0.524% | 0.609%
Cc1cc(C)n(CC2CCCN2CCS(=O)(=O)c2ccccc2)n1 (stereo not given) | -0.833% | -9.51%
Cc1ccccc1NS(=O)(=O)c1cc2c(c(C(=O)O)c1)OCCO2 | -0.815% | 29.1%
Cc1cnccc1CN1C[C@@H](O)[C@H](Oc2cccc(F)c2)C1 | -1.59% | -1.74%
